LASV entry inh: qHTS for Inhibitors of binding or entry into cells for Lassa Virus; Lassa virus pseudotype entry inhibition, cell reporter; Potency, µM (highest dose often 37.9 µM), inactives show at the highest dose activity change, negative = inhibition, actives largely listed as inhibitors; actives 1.2% (n = 300,000); AID 540256, 2011; calls by dose curve; tested in HEK293 cells; note: potency is the fitted concentration of half-maximal effect; % is set by controls: 0 for no effect and ±100 for the full control effect; nearly all actives have a fitted effect of over 50% in size
Marburg entry inh: qHTS for inhibitors of binding or entry into cells for Marburg Virus. Potency, µM (doses to about 37.8 µM), inactives show at the top dose activity change, negative = inhibition, most hits filed as inhibitors. actives 1.8% (n = 300,000). Marburg virus pseudotyped entry inhibition, cell reporter; calls by dose curve; tested in HEK293 cells; note: potency is the fitted concentration of half-maximal effect; % is set by controls: 0 for no effect and ±100 for the full control effect
HCV inhibitor: qHTS Assay for Inhibitors of Hepatitis C Virus (HCV); Potency, µM (highest dose often 41.8 µM), for the others: top-dose activity change, negative = inhibition, actives largely listed as inhibitors; actives 3.4% (n = 340,000); Huh7.5.1 HCVcc-Cre infection, luciferase reporter, 44 h; active = well fitted inhibition curve with a large enough effect; inconclusive = small, poorly fitted or top-dose-only effect, or another doubt; inactive = no such curve, though single readings can be large or run the other way; note: potency is the fitted concentration of half-maximal effect; % is set by controls: 0 for no effect and ±100 for the full control effect
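A cell-based infection assay in which seeded cells (1,000 per well) receive test compound after 4 h, are inoculated with HCVcc-Cre at approximately 0.5 moi, and are incubated 44 h before luminescence detection.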
Shiga inhibitor: A qHTS for Small Molecule Inhibitors of Shiga Toxin; Vero cells, Shiga toxin protein synthesis inhibition reporter; inhibition, % at 38.7 µM; actives 9.2% (n = 290,000); AID 2315, 2010; in the data active = inhibition mostly above about 28%, no sharp cut-off; inactive = mostly below about 43%; note: 0% is about no effect
Cycloheximide cs: Cycloheximide Counterscreen for Small Molecule Inhibitors of Shiga Toxin; cell reporter, cycloheximide protein synthesis inhibition counterscreen; max response, %; actives 12% (n = 300,000); in the data active = max response mostly above about 13%, no sharp cut-off; inactive = mostly below about 14%; note: read at 38.3 µM for the half of the compounds with a filed dose; 0% is about no effect
FMDV antiviral: High Throughput Screening for Foot and Mouth Disease Virus Antivirals; FMDV antiviral cell-based qHTS; AID 1159524, 2015; Potency, µM (top dose mostly 57.9 µM), inactives show at the top dose activity change, negative = inhibition, hits mostly inhibitors; actives 1.2% (n = 410,000); calls by dose curve; tested in HEK293T cells; note: read-out not given here; potency is the fitted concentration of half-maximal effect; % is set by controls: 0 for no effect and ±100 for the full control effect; nearly all actives have a fitted effect of over 45% in size
An asterisk follows results filed as active; i = inactive; ? = inconclusive; . = no result given; [ ] = dose if it differs, or a comment. The list is not random: actives were taken first. Their share in the collection is about 13%.

SMILES	LASV entry inh	Marburg entry inh	HCV inhibitor	Shiga inhibitor	Cycloheximide cs	FMDV antiviral
COc1ccc(-n2c(=O)c(CCC(=O)N3CCN(c4ccccc4O)CC3)nc3ccccc32)cc1	?	?	-24%	.	.	?
O=C(NCCCN1CCCCC1)C1CCC(=O)N1CCc1ccccc1 (centres undefined)	32%	19%	-18%	-6	-2	9%
COc1cc(OC)c(NC(=O)NCc2ccc3c(c2)CCN3C(C)=O)cc1Cl	2%[46.1 µM]	.	.	.	.	-26%
CC(C)c1ccc(OCC(=O)N(c2ccccn2)C2CCCCC2)cc1	-13%	?	?	19	17*	-8%
Cc1ccc(C)c(OCC(=O)O/N=C(\N)c2ccccn2)c1	?	?	-17%	88*	28*	51%
COc1ccc(NC(=O)CCCC(=O)NCCc2ccc(OC)c(OC)c2)cc1	.	.	0%	-8	-4	-16%
N=c1ccn(Cc2cccc(F)c2)cc1	4%	-4%	3.2µM*	-4	-4	?
Cc1ccc(SCC(=O)OCC(=O)N(CC(C)C)c2c(N)n(Cc3ccccc3)c(=O)[nH]c2=O)c(C)c1	?	?	10µM*	.	.	-23%
O=C(NCCCc1ccccc1)c1ccc(Br)o1	18%	?	-1%	53	31*	36%
C=CCn1cccc(C(=O)Nc2ccc(N(C)C)cc2)c1=O	.	.	-11%	90*	39*	41%
N/C(=N\NC(=O)c1sccc1OCc1ccc(Cl)cc1Cl)c1ccccn1	?	8.9µM*	?	-5	3	-17%
O=C(Nc1ccc(N2CCN(C(=O)c3ccco3)CC2)cc1)c1cc(Br)ccc1Cl	?	10µM*	?	.	.	?
O=C1NC(=S)N/C1=C/C=C/c1ccccc1	-3%[46.1 µM]	4%[46.1 µM]	12%	35	43*	23%
COc1cccc(C(O)c2ncc(-c3cccc(F)c3)[nH]2)c1 (centres undefined)	.	.	.	.	.	65%
O=S(=O)(c1ccccc1F)N1CCN(c2nc(-c3cccnc3)nc3ccccc23)CC1	.	.	?	.	.	-16%
CCOP(=O)(CCP(=O)(OCC)OCC)OCC.C[CH2][Sn]([Cl])([Cl])[CH2]C	13µM*	?	1.6µM*	.	.	2.8µM*
Cc1c2cnn(CC(=O)NC(C)C)c(=O)c2c(C)n1Cc1ccccc1Cl	12%[46.1 µM]	?	.	.	.	27%
Cc1ccc(Nc2nc(-c3sc(N)nc3C)cs2)cc1	.	.	-9%	46*	40*	23%
COc1ccc(Cn2ccc3nc(C)c(C(=O)N4CCN(c5ccc(OC)cc5)CC4)cc3c2=O)cc1	?	.	.	.	.	-14%
Clc1cccc(-c2nnc(CN3CCN(c4ccccn4)CC3)o2)c1	4%[46.1 µM]	2%[46.1 µM]	.	.	.	-8%
S=c1[nH]nc(Nc2cccc(Cl)c2)s1	4%	?	4%	15	-6	-5%
Cc1cccc(CSCCNC(=O)CN2C(=O)c3ccccc3S2(=O)=O)c1	-15%	-17%[46.1 µM]	-5%	18	-3	20%
CCOc1ccc(C(=O)Nc2ccc3oc(-c4cccnc4)nc3c2)cc1	-13%[46.1 µM]	2%[46.1 µM]	.	.	.	-19%
O=C(NNC1=C(C(=O)C(F)(F)F)CCC1)c1ccc(Cl)cc1	6%	?	-6%	86*	18*	.
CN1CCN(c2nc(NCc3ccco3)nc(N)c2[N+](=O)[O-])CC1	10%	1%[46.1 µM]	22%	6	-2	1%
SMILES	LASV entry inh	Marburg entry inh	HCV inhibitor	Shiga inhibitor	Cycloheximide cs	FMDV antiviral
O=C(Nc1ccc(Cl)cc1)Nc1ccccc1C(=O)O	?	?	10%	35	23*	-77%
Cn1c(=NC(=O)c2ccccc2[N+](=O)[O-])sc2cc(S(C)(=O)=O)ccc21	14%	?	?	50*	64*	32%
CC(C)[C@H](NC(=O)c1ccccc1)C(=O)OCc1nc2scc(-c3ccccc3)c2c(=O)[nH]1	?	1%	-15%	-9	2	?
COc1ccc(S(=O)(=O)NCC(=O)Nc2ccc3c(c2)OCCO3)cc1OC	-5%	-13%[46.1 µM]	-4%	-2	2	19%
COc1cc(-c2nnn(CC#N)n2)ccc1OCc1ccccc1	10%	?	-21%	64*	30*	.
CNC(=S)NNC(=O)c1sccc1OCc1ccc(Cl)cc1Cl	?	-7%	-1%	-1	-2	-12%
Cc1cccc(C(=O)N2CCN(c3ccc([N+](=O)[O-])c(N4CCOCC4)c3)CC2)c1	?	-26%	-17%	-11	6	-25%
CCOC(=O)c1nnn(CC(=O)NC(=O)Nc2ccc(F)cc2)c1C(=O)OCC	?	2%[46.1 µM]	25%	-13	-2	-19%
